For 14 compounds, growth results are on record in PubChem BioAssay (NCI).

SMILES strings stand for the structures. Compounds without any hit were thinned out: in the full panel of roughly 83,000, 20% have a hit.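 For each line, cells grew in 96-well plates with the test compound present at a single concentration for 48 hours.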 A number with no mark means an inactive call. Activity calls are given as the source filed them. Rule for the calls: active = growth percent below 10; inactive = the rest.

The subject of this experiment is HL-60(TB) leukemia. The experiment in a line: NCI-60 one-dose screen, 48 h (100 = growth as untreated, 0 = no growth, -100 = all killed). As to conditions: 10 µM unless noted.
Take `Cc1cc(Cl)nc(N2CCN(CCNc3ccnc4cc(Cl)ccc34)CC2)n1`: the growth is 27.8%.
Under `COC1CC(OC(=O)c2ccc([N+](=O)[O-])cc2)C(COC(=O)c2ccc([N+](=O)[O-])cc2)O1` (centres undefined) stands 97%; under `NC(N)=NC(N)=NCCCc1ccccc1`, 55.7% [100 µM].
Under `O=C1OC(=O)C2C1C1(Cl)C(Cl)=C(Cl)C2(Cl)C2C(=O)OC(=O)C21` (centres undefined) stands 98%; under `COc1cccc(-c2cn3nc(-c4cn(C)c5ccccc45)sc3n2)c1`, 104%.
As to `C#CCO[C@H]1CC(CC#C)(CC#C)C(=O)[C@@H]2[C@H]1[C@H]1C[C@@H]3[C@@]4(C)CCC[C@@](C)(C(=O)OC)[C@@H]4CC[C@@]23C=C1C(C)C`, the growth was 54.8%.
For the compound `O=C1c2c(c(=O)[nH]c3ccccc23)CCN1Cc1ccccc1`, the growth was 118%.
For `Nc1ccccc1SC1CC(=O)N(c2ccc(I)cc2)C1=O` (centres undefined) the value was 65.6%; for `CCN1C(=O)N(CC)C2C1NN=c1s/c(=C\c3ccccc3F)c(=O)n12` (centres undefined), -48.1% (active); for `CNCCNc1nc2ccccc2c2c(=O)c3cccc(C)c3sc12`, -39.8% (active).
Under `COC(=O)/C=C1/SC(=Nc2ccc([N+](=O)[O-])cc2)N(CCc2c[nH]c3ccccc23)C1=O` stands 69.8%; under `Cc1ccccc1-c1nc(C(Cl)Cl)nc2cc(-c3ccccc3)nn12`, 92%; under `Cc1ccccc1NC(=O)c1cc2ccccc2cc1O`, 0.175% (active).
Take `Cc1ccc(-c2nc3c(N=Nc4ccc(S(N)(=O)=O)cc4)c(N)nn3c(N)c2C#N)cc1`: the growth is 2.71% (active).
